Test results as given in PubChem BioAssay (NCATS).
Results filed as inconclusive are left out. Active and inactive are the calls of the source. The call rests on the fitted dose curve; in most records, active means well fitted inhibition curve with a large enough effect; inconclusive means small, poorly fitted or top-dose-only effect; inactive means flat fitted curve, though single readings scatter. Bridge positions count the residues as written; N and C are the ends. Square brackets hold non-standard residues; d marks the D form. Peptide text beside a SMILES is read from it. * marks the point of attachment. Ileψ(thiazoline)Cys = CC[C@H](C)[C@H](N)C1=N[C@H](C(=O)*)CS1; d(aIle) = CC[C@H](C)[C@@H](N)C(=O)O; dOrn = NCCC[C@@H](N)C(=O)O

What was measured:
Assay in all cases: qHTS profiling for inhibitors of Plasmodium falciparum proliferation (AID 504749); further: nearly all actives have a fitted effect of over 60% in size
Conditions in all cases: P. falciparum in erythrocytes, SYBR Green DNA, 72 h; series mostly up to 12.8 µM
ATS95 = system: ATS95
Method in brief: (§1)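 SYBR Green fluorescence of parasite DNA, read after lysis and overnight dark incubation, measured growth over 72 h in erythrocyte culture at 0.3% parasitemia and 2.5% hematocrit. Data normalised to DMSO and 0.29 uM artemisinin, with plate-drift correction.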

CP192 = system: CP192
Method in brief: as §1

CP211 = system: CP211
Method in brief: as §1

CP260 = system: CP260
Method in brief: as §1

CP262 = system: CP262
Method in brief: as §1

CP266 = system: CP266
Method in brief: as §1

CP305 = system: CP305
Method in brief: as §1

CP325 = system: CP325
Method in brief: as §1

CP329 = system: CP329
Method in brief: as §1

DIV30 = system: DIV30
Method in brief: as §1

Dd2 = system: Dd2
Method in brief: as §1

P94_40 = system: P94_40
Method in brief: as §1

PC15 = system: PC15
Method in brief: as §1

PC26 = system: PC26
Method in brief: as §1

TAB109 = system: TAB109
Method in brief: as §1

TAB165 = system: TAB165
Method in brief: as §1

CP268 = system: CP268
Method in brief: as §1

DIV17 = system: DIV17
Method in brief: as §1

P93_24 = system: P93_24
Method in brief: as §1

W2 = system: W2
Method in brief: as §1

Measured: Potency

CCCCC[C@H](O)/C=C\[C@@H]1[C@H](O)CC(=O)[C@@H]1CCCCCCC(=O)O
not listed: CP268 | DIV17 | P93_24 | W2
inactive: all other assays above

NC[C@@H]1O[C@@H](O[C@H]2[C@H](O)[C@H](O[C@@H]3O[C@H](CO)[C@@H](O)[C@H](N)[C@@H]3O)[C@@H](N)C[C@H]2N)[C@H](N)C[C@@H]1O
inactive: all assays above

C[C@H](CCC(=O)O)[C@H]1CC[C@@H]2[C@@H]3[C@@H](O)C[C@H]4C[C@@H](O)CC[C@@]4(C)[C@H]3CC[C@@]21C
inactive: all assays above

c1ccc2c(c1)CCC[C@@H]2C1=NCCN1
inactive: all assays above

CO[C@@H]1C[C@H](O[C@H]2[C@@H](C)[C@H](O[C@@H]3O[C@@H](C)C[C@@H](N(C)C)[C@@H]3OC(C)=O)[C@H](C)C[C@]3(CO3)C(=O)[C@H](C)[C@H](OC(C)=O)[C@H](C)[C@H](C)OC(=O)[C@@H]2C)O[C@H](C)[C@@H]1OC(C)=O
not listed: CP262 | CP329 | W2
inactive: all other assays above

CC[C@H](C)[C@H](N)C1=N[C@H](C(=O)N[C@@H](CC(C)C)C(=O)N[C@@H](CCC(=O)O)C(=O)N[C@@H](C(=O)N[C@H]2CCCCNC(=O)[C@@H](CC(N)=O)NC(=O)[C@@H](CC(=O)O)NC(=O)[C@@H](Cc3cnc[nH]3)NC(=O)[C@@H](Cc3ccccc3)NC(=O)[C@@H]([C@@H](C)CC)NC(=O)[C@@H](CCCN)NC2=O)[C@@H](C)CC)CS1 ({Ileψ(thiazoline)Cys}-LE[d(aIle)]K[dOrn][d(aIle)][dF][dH][dD][dN]; lactam 4-C)
inactive: all assays above

CCN[C@@H]1C[C@H](N)[C@H](O[C@H]2OC(CN)=CC[C@H]2N)[C@@H](O)[C@H]1O[C@H]1OC[C@@](C)(O)[C@@H](NC)[C@@H]1O
inactive: all assays above

C[C@H](O)Cn1cnc2c1c(=O)n(C)c(=O)n2C
inactive: all assays above

COc1c(O[C@H]2O[C@@H](CO)[C@@H](O)[C@@H](O)[C@@H]2O)cc2c(c1OC)-c1ccc(SC)c(=O)cc1[C@H](NC(C)=O)CC2
not listed: CP260
inactive: all other assays above

C[C@@H]1C[C@H]2[C@@H]3C[C@H](F)C4=CC(=O)C=C[C@@]4(C)[C@]3(F)[C@H](O)C[C@]2(C)[C@@]1(O)C(=O)CO
inactive: all assays above

COc1ccccc1OC[C@H](O)CO
inactive: all assays above

NS(=O)(=O)c1cc2c(cc1Cl)N[C@@H](C(Cl)Cl)NS2(=O)=O
not listed: W2
inactive: all other assays above
